Each structure is given as a SMILES string. Where “and” joins values, the source holds several entries; their conditions need not be identical. Equal values may be shown once. Results filed as inconclusive are left out. Calls of active or inactive are those of the source. Unless noted, calls follow the shape of the full dose curve.

A short description of test [1]: Cell Viability - NIH 3T3 (AID 541; active = well fitted curve in the direction sought with a large enough effect; an effect the other way counts as inactive or inconclusive;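 also: cells exposed to compound for 40 hours; plate controls were DMSO alone for no effect and tamoxifen positive control for full effect; nearly all actives have a fitted effect of over 25% in size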). Particulars: NIH 3T3 cell viability, qHTS; activity change, negative = cytotoxicity: at 92.2 µM (top of the series). In a few lines:
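qHTS format; 40 hr compound exposure, 37 °C; CellTiter-Glo luminescence (cellular ATP) read-out after 20 min at RT. Decrease in ATP = cytotoxicity; AC50 from standard Hill fit.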

The target of test [2] is Peroxisome proliferator-activated receptor gamma (Homo sapiens) (UniProt P37231). In words: qHTS assay for small molecule agonists of peroxisome proliferator-activated receptor gamma signaling (AID 588536; active = well fitted curve in the direction sought with a large enough effect in the signal ratio, with a control signal flat, not every such curve was filed as active; the % refers to the signal ratio;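 also: 0% = DMSO basal wells and 100% = rosiglitazone at 2 µM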). Put shortly: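 This is an agonist-mode beta-lactamase reporter assay in HEK293 PPAR-gamma-UAS-bla cells with 1% charcoal/dextran FBS. Compound titrations ran 16 h at 37 C before CCF4 detection. EC50 and efficacy are Hill fits scaled to 2 uM rosiglitazone (100%) and DMSO basal.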
Chain of Peroxisome proliferator-activated receptor gamma (Homo sapiens) (P37231 whole entry, looked up): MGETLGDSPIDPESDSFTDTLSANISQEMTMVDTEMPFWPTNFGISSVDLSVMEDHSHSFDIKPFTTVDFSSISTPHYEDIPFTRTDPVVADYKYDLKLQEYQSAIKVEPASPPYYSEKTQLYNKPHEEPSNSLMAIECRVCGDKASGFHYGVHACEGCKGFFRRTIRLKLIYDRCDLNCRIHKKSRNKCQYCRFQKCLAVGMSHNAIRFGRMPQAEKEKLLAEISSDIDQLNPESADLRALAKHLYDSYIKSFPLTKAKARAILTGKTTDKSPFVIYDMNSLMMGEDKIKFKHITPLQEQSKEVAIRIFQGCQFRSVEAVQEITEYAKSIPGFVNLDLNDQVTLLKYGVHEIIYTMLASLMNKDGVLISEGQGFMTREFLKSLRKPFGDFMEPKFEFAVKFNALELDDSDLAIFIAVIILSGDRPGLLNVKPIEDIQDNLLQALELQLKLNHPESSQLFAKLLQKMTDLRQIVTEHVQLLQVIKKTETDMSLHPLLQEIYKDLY

The target is the same in test [3]. In words: qHTS assay for small molecule antagonists of peroxisome proliferator-activated receptor gamma signaling (AID 588537; active = well fitted inhibition curve with a large enough effect in the signal ratio, with a control signal flat, not every such curve was filed as active; the % refers to the signal ratio;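 also: reporter cells co-stimulated with 50 nM rosiglitazone agonist during compound treatment; % of control where 0% means no effect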). Put shortly:
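Read-out: CCF4 fluorescence (ex 405, em 460/530 nm) after 2 h at RT. Cells were HEK293 carrying a UAS-bla reporter and treated 16 h at 37 C with compound plus rosiglitazone (50 nM final). Normalized to rosiglitazone and DMSO.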

Test [4] has as its target Thyroid hormone receptor beta (Homo sapiens) (UniProt P10828). Put plainly: qHTS assay for small molecule agonists of thyroid hormone receptor beta signaling (AID 588545).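 Also: 0% = DMSO only and 100% = 10 nM T3.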 Put shortly: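 Efficacy and EC50 values derive from Hill fits of qHTS titration data, normalized to 10 nM T3 and DMSO-only wells. HEK 293 reporter cells were stimulated for 18 hrs at 37 C, with beta-lactamase activity measured by CCF4 fluorescence.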

Test [5] is described as follows: qHTS assay for small molecule disruptors of the mitochondrial membrane potential - 5 hr assay (AID 651755). Also: % is scaled to controls: 0 for no effect and ±100 for the full control effect; nearly all actives have a fitted effect of over 40% in size. In a few lines:
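Read-out: ratiometric Mito-MPS fluorescence, green monomer (ex 490/em 535) vs red mitochondrial aggregate (ex 540/em 590). HepG2 cells treated 5 hr at 37C before 30 min dye loading.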

In test [6] the target is Tumor necrosis factor (Homo sapiens) (UniProt P01375). In words: qHTS assay to identify small molecules that stimulate Tumor Necrosis Factor-alpha (TNF-alpha) secretion (AID 651757; active = well fitted curve in the direction sought with a large enough effect in the signal ratio; the % refers to the signal ratio; also: 0% is about no effect). Put shortly:
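THP-1 cells, 3000/well; compound 17 hrs, 37 C; add cryptate/XL665 anti-TNF-alpha antibody pair; 3 hr RT; TR-FRET (HTRF) read of secreted TNF-alpha. Quantitative HTS format.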

Test [7] can be described thus: qHTS assay for environmental chemicals that activate the Aryl hydrocarbon Receptor (AhR) signaling pathway (AID 651777; active = well fitted curve in the direction sought with a large enough effect; an effect the other way counts as inactive or inconclusive; also: % of control where 0% means no effect; nearly all actives have a fitted effect of over 15% in size). To be noted: 1A2-DRE human hepatoma cells, luciferase, 24 h; activation: stronger effect = higher value. In a few lines:
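Following a 24 hr incubation with test chemicals at 37 C and 5% CO2, 1A2-DRE human hepatoma cells received One-Glo reagent; after 30 min at room temperature, luciferase output reflected CYP1A2 induction via AhR.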

For test [8], the target named is Estrogen receptor (Homo sapiens) (UniProt P03372). Put plainly: qHTS assay for small molecule antagonists of estrogen receptor alpha signaling (AID 588513; active = well fitted curve in the direction sought with a large enough effect in the signal ratio, with a control signal flat, not every such curve was filed as active; the % refers to the signal ratio; also: % is scaled to controls: 0 for no effect and ±100 for the full control effect). Put shortly: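 ER-alpha-UAS-bla GripTite HEK 293 cells in 2% charcoal/dextran-treated FBS medium; compounds titrated (1:2, duplicate), then stimulated with 0.5 nM 17-beta-estradiol for 18 h at 37C. CCF4 beta-lactamase fluorescence; Hill-fit IC50 and efficacy.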
Chain of Estrogen receptor (Homo sapiens) (P03372 whole entry, looked up): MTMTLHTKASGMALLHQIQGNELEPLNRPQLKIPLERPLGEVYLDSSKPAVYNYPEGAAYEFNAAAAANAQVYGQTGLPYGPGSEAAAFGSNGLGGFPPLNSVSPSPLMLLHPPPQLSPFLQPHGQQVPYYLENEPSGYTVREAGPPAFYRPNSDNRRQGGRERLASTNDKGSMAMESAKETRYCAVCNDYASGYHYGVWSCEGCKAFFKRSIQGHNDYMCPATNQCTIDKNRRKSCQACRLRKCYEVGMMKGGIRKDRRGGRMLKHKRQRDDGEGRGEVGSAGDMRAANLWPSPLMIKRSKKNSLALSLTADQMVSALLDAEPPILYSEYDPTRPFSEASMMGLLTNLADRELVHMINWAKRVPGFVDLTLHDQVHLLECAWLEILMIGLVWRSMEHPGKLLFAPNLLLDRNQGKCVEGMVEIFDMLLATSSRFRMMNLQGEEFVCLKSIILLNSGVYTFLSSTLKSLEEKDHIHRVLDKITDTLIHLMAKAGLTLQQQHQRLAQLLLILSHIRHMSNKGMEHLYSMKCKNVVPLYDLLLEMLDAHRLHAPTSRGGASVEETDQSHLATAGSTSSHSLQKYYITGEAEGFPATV

Test [9] concerns the target Glucocorticoid receptor (Homo sapiens) (UniProt P04150). Put plainly: qHTS assay for small molecule agonists of glucocorticoid receptor signaling (AID 588532; active = well fitted curve in the direction sought with a large enough effect in the signal ratio, with a control signal flat; the % refers to the signal ratio;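 also: 100% = dexamethasone at 0.1 µM and 0% = DMSO only wells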). Particulars: HeLa MMTV-bla, beta-lactamase ratio, agonist, 18 h; stronger effect = higher value; percent of dexamethasone control, DMSO zero. In a few lines: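 MMTV-bla HeLa beta-lactamase reporter cells in 1% charcoal/dextran FBS medium, compounds up to 92 uM for 18 h at 37 C, CCF4 readout; normalized to 0.1 uM dexamethasone (100%), EC50 and efficacy from Hill fits.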

Test [10] has the same target. In words: qHTS assay for small molecule antagonists of glucocorticoid receptor signaling (AID 588533; active = well fitted inhibition curve with a large enough effect in the signal ratio, with a control signal flat, not every such curve was filed as active; the % refers to the signal ratio;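 also: cells stimulated with 2 nM dexamethasone as agonist; % is scaled to controls: 0 for no effect and ±100 for the full control effect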). Put shortly: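 Antagonist-mode qHTS: compound titrations added to GRE-bla HeLa cells, then dexamethasone 2 nM final; 18 h, 37 C. CCF4 FRET fluorescence normalized to dexamethasone and DMSO; IC50 from Hill fit.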
Test [11] addresses Peroxisome proliferator-activated receptor delta (Homo sapiens) (UniProt Q03181). Put plainly: qHTS assay for small molecule agonists of peroxisome proliferator-activated receptor delta signaling (AID 588534).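 Also: 0% = DMSO basal wells and 100% = positive control agonist at 10 µM.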 Put shortly: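 Titration series tested in agonist mode on beta-lactamase reporter cells; 18 hrs at 37 C after a 5 hr pre-incubation. Readout: CCF4 fluorescence, 2 hrs RT. Hill equation gives EC50 and maximal response.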

Test [12] can be described thus: qHTS assay for small molecule antagonists of peroxisome proliferator-activated receptor delta signaling (AID 588535; active = well fitted inhibition curve with a large enough effect in the signal ratio, with a control signal flat, not every such curve was filed as active; the % refers to the signal ratio;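 as to max response: cells co-treated with a PPAR-delta agonist as stimulator during compound exposure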). To be noted: HEK293T PPARd-UAS-bla, beta-lactamase FRET ratio, 18 h; 460 nm channel. Put shortly:
(§1)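 Beta-lactamase reporter read-out (405 nm excitation, 460/530 nm emission) after CCF4 loading for 2 hrs at RT. HEK293T PPAR-delta-UAS-bla cells, 2% charcoal/dextran FBS, compounds for 18 hrs at 37 C. Hill fit gave IC50 and efficacy.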

For test [13], the target named is Peroxisome proliferator-activated receptor delta (Homo sapiens) (UniProt Q03181). The test is described as above. In a few lines:
as §1

For test [14], the target named is Vitamin D3 receptor (Homo sapiens) (UniProt P11473). In words: qHTS assay for small molecule agonists of vitamin D receptor signaling (AID 588543).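 Also: 0% = DMSO basal and 100% = reference agonist control.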 Put shortly: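 VDR-UAS-bla HEK293T cells, 2000/well, 2% charcoal-stripped FBS; compound titration 16 h at 37 C; CCF4 beta-lactamase ratio read. Normalized to 50 nM 1-alpha,25-dihydroxyvitamin D3 (100%) and DMSO; Hill fit gives EC50, efficacy.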
Chain of Vitamin D3 receptor (Homo sapiens) (P11473 whole entry, looked up): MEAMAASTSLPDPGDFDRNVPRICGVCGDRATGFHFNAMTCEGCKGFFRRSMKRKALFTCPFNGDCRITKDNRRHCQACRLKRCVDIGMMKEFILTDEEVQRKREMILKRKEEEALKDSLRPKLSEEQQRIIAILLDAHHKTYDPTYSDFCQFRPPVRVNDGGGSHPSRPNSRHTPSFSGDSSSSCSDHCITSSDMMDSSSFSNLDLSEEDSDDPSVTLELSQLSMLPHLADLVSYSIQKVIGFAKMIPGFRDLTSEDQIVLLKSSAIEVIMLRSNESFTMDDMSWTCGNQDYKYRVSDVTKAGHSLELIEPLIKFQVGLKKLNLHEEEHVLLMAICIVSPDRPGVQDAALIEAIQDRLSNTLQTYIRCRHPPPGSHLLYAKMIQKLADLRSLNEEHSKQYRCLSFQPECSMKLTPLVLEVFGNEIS

Test [15] has as its target Thyroid hormone receptor beta (Homo sapiens) (UniProt P10828). In words: qHTS assay for small molecule antagonists of thyroid hormone receptor beta signaling (AID 588547; active = well fitted inhibition curve with a large enough effect in the signal ratio, with a control signal flat, not every such curve was filed as active; the % refers to the signal ratio;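 also: cells stimulated with 0.4 nM T3 agonist during compound exposure; % is scaled to controls: 0 for no effect and ±100 for the full control effect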). Particulars: TR-UAS-bla HEK293, beta-lactamase ratio, antagonist mode, 18 h. Put shortly: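 TR-UAS-bla GripTite HEK293 cells in 2% charcoal/dextran FBS medium; compounds 0.59 nM to 92 uM with T3 at 0.4nM final, 18 h at 37 C. Beta-lactamase read by CCF4 fluorescence (460/530 nm); Hill fits gave IC50 and efficacy.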

Test [16] can be described thus: qHTS assay for small molecule activators of the nuclear factor-kappa B (NF-kB) signaling pathway (AID 651749; active = well fitted activation curve with a large enough effect in the signal ratio; the % refers to the signal ratio; also: % of control where 0% means no effect). Particulars: NF-kB-bla ME-180 cells, beta-lactamase FRET ratio, 16 h; stronger effect = higher value. Put shortly: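 NF-kB-bla ME-180 cells, 2,000/well; 23 nL compound or DMSO pinned; 16 hr, 37C/5% CO2; beta-lactamase FRET read-out.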
The target in test [17] is Nuclear receptor ROR-gamma (Homo sapiens) (UniProt P51449). In words: qHTS assay for small molecule antagonists of the retinoid-related orphan receptor gamma (ROR-gamma) signaling pathway (AID 651802; active = well fitted curve in the direction sought with a large enough effect; an effect the other way counts as inactive or inconclusive;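 also: CHO cells with doxycycline-induced ROR-gamma expression; luciferase reporter luminescence driven by ROR response element; % is scaled to controls: 0 for no effect and ±100 for the full control effect; nearly all actives have a fitted effect of over 60% in size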). In a few lines: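 Luciferase read-out: ONE-Glo luminescence after 30 min at room temperature, following 16hr doxycycline induction at 37C, 5% CO2 of CHO cells with TET-inducible ROR and RORE-LUC reporter; decreased luminescence = reduced reporter activity.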
Chain of Nuclear receptor ROR-gamma (Homo sapiens) (P51449 whole entry, looked up): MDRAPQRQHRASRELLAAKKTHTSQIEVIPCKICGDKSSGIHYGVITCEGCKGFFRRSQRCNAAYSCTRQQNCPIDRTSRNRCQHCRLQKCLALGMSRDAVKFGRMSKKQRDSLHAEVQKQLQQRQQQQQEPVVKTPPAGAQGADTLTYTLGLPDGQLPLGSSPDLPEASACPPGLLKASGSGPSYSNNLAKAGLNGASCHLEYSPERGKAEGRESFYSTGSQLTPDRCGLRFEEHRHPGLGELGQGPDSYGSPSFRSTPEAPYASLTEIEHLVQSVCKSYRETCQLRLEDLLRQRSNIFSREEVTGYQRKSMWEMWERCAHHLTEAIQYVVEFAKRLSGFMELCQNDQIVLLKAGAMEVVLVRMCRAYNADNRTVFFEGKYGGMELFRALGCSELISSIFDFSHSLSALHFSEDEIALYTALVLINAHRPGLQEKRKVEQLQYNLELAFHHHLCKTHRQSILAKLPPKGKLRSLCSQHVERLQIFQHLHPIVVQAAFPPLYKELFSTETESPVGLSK

Test [18] is described as follows: qHTS assay for small molecule agonists of the antioxidant response element (ARE) signaling pathway measured by Nrf2-dependant transcriptional activity (AID 720636; active = well fitted curve in the direction sought with a large enough effect in the repeat runs; an effect the other way counts as inactive or inconclusive;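 also: HepG2 cells with an ARE-driven luciferase reporter; % of control where 0% means no effect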). In a few lines:
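ONE-Glo luminescence, read 30 min after reagent addition at room temperature, reflected ARE reporter activity in HepG2 cells that had been incubated with compound for 16 hr at 37 C in 1% dialyzed FBS.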

Test [19] is described as follows: qHTS assay to identify small molecules that stimulate interleukin-8 (IL-8) secretion (AID 651758; active = well fitted activation curve with a large enough effect in the signal ratio; the % refers to the signal ratio; also: 0% is about no effect). In a few lines: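 Compounds are added to THP-1 cells (2000 per well) and left 16 hrs at 37 C. A labeled anti-IL-8 antibody pair is then added, and IL-8 secretion is measured by time-resolved FRET after 1-3 hrs at room temperature.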
For test [20], the target named is Bile acid receptor (Homo sapiens) (UniProt Q96RI1). In words: qHTS assay for small molecule agonists of farnesoid X receptor signaling (AID 588527).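 Also: 0% = vehicle basal and 100% = reference agonist.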 Particulars: HEK293T FXR-UAS-bla, beta-lactamase ratio, 16 h; stronger effect = higher value. In a few lines:
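Agonist-mode beta-lactamase reporter in GeneBLAzer FXR-UAS-bla HEK293T cells, titration up to 92 uM, 16 h exposure at 37 C, CCF4 fluorescence. Response scaled to DMSO (0%) and 100 uM chenodeoxycholic acid (100%), then Hill-fitted for EC50 and efficacy.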

Chain of Thyroid hormone receptor beta (Homo sapiens) (P10828 whole entry, looked up): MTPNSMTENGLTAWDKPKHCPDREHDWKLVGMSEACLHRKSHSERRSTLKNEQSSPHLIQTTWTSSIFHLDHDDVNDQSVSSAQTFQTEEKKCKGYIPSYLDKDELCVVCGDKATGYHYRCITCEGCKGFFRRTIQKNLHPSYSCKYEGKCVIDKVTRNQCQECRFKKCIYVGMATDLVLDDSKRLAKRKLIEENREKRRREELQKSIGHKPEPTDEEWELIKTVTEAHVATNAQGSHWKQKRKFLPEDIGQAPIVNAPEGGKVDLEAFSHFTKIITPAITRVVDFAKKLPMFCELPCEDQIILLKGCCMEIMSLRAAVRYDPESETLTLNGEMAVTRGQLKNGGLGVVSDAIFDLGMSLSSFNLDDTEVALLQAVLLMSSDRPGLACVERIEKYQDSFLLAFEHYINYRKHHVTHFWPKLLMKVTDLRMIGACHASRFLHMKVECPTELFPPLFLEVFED
Chain of Tumor necrosis factor (Homo sapiens) (P01375 whole entry, looked up): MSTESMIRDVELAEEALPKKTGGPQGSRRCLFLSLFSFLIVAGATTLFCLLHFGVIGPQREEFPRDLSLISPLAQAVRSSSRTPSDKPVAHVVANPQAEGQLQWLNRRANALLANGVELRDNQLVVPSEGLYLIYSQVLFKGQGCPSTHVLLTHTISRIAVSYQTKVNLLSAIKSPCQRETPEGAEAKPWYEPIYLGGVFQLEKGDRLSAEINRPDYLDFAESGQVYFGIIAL
Chain of Glucocorticoid receptor (Homo sapiens) (P04150 whole entry, looked up): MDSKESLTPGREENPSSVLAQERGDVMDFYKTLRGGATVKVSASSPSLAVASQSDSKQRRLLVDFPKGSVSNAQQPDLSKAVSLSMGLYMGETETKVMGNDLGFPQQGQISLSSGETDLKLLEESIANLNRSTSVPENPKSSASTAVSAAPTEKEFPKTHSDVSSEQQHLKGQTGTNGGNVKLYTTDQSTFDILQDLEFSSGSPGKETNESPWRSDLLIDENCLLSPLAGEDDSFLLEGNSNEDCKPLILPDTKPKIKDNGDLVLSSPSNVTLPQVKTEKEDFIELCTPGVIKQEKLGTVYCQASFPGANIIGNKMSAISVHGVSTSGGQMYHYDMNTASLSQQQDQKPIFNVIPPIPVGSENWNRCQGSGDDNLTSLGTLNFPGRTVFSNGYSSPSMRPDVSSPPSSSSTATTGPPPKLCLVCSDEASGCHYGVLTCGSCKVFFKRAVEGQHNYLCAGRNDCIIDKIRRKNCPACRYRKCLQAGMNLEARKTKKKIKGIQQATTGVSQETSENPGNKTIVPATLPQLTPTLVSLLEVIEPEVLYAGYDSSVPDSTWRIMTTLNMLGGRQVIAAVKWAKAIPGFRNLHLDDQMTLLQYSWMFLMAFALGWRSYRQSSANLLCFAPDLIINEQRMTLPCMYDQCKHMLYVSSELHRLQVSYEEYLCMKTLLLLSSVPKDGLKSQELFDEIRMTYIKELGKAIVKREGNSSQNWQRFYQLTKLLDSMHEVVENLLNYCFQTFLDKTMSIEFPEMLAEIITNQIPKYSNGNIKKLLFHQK
Chain of Peroxisome proliferator-activated receptor delta (Homo sapiens) (Q03181 whole entry, looked up): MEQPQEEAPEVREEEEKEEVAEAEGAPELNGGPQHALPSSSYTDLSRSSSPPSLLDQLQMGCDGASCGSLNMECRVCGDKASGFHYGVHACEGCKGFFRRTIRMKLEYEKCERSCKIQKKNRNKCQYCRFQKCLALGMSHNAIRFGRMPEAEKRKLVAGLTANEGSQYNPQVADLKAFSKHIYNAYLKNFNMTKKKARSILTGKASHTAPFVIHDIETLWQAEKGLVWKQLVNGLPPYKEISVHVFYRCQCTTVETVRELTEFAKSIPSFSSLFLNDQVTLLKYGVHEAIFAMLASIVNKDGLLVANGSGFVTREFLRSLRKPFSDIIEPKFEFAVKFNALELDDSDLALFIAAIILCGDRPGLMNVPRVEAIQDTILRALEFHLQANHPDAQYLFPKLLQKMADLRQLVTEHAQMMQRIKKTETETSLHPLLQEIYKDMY
Chain of Bile acid receptor (Homo sapiens) (Q96RI1 whole entry, looked up): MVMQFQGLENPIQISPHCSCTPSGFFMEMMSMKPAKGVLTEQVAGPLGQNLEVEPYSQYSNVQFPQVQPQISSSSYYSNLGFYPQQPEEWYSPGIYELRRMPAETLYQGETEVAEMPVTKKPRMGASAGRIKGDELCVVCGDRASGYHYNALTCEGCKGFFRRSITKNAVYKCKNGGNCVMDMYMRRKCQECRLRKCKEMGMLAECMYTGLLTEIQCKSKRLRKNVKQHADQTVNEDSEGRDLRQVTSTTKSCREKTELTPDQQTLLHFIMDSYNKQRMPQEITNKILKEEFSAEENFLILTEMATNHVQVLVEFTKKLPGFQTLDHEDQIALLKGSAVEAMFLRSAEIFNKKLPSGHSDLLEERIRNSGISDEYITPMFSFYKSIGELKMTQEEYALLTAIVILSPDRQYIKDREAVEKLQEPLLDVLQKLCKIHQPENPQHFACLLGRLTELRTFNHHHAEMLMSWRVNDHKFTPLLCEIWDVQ

In the case of `COc1ccccc1N`, the Potency result in test [1], in [3], in test [4] and in test [5] was “inactive” throughout. Further, the outcome in test [2] and in test [6] was inactive. In addition, the activation in [7] is -0.373% (inactive).
As to `Cc1ccccc1[N+](=O)[O-]`, the Potency entry in test [1], in test [8], in test [3], in [4], in [17] and in [18] was “inactive” each time. Besides, the activation in test [9] was -7.47% (inactive); in test [16], 3.11% (inactive). Also, the outcome in test [10], in test [11], in test [13], in test [2], in test [14] and in test [6] was inactive. For the same compound, the max response in [12] is -51%. Besides, the activity change % (negative = inhibition) in test [15] was 6.46% (inactive).
In the case of `O=NN1CCCCC1`, the Potency entry in test [1], in test [19] and in [17] was “inactive” in each case. Moreover, the activation in [9] is 0.249% (inactive); in test [16], -0.849% (inactive); in test [7], 1.05% (inactive). Also, the compound was classed as inactive in test [10], in test [11], in test [13], in test [14] and in [6]. In test [12], the max response is -27.9%. The activity change % (negative = inhibition) in test [15] was 8.23% (inactive).
As for `CCNCC`, the Potency entry in test [1], in test [3], in test [5] and in [17] was “inactive” in each case. Also, the figures for the activation in [9] and in test [7] were 0.672% (inactive) and -0.962% (inactive), respectively. Also, the call in test [10], in test [11], in test [13], in test [2] and in test [6] was inactive. In addition, in test [12], the max response is 21.4%. In test [15], the activity change % (negative = inhibition) is 15.3% (inactive).
In the case of `C=CC(=O)OC`, the Potency entry in [1], in test [3], in test [4] and in test [17] was “inactive” each time. For the same compound, the activation in test [20] is 1.11% (inactive); in test [16] it was -0.11% (inactive); in [7], 1.42% (inactive). Also, the result in [11] and in test [2] was inactive. For the same compound, the activity change % (negative = inhibition) in test [15] is -6.86% (inactive).
With `CC(Cl)(Cl)Cl`, the Potency entry in test [1], in [3], in test [4], in [5], in test [19] and in test [18] was “inactive” throughout. In addition, the compound was classed as inactive in test [11], in [13], in [2], in test [14] and in test [6]. The max response in [12] was -34.9% and 9.34%. Besides, the activation in test [16] was -0.312% (inactive) and 0.328% (inactive); in test [7], -0.393% (inactive) and 0.414% (inactive).
For the compound `ClCc1ccccc1`, the Potency entry in [8], in [4], in [5], in [17] and in test [18] was “inactive” in each case. The compound was classed as inactive in [11], in [13], in test [2], in test [14] and in test [6]. For the same compound, the max response in test [12] was -22.1%. Besides, in test [16], the activation is -0.661% (inactive).
As for `CC(=O)NNc1ccccc1`, the Potency result in test [1], in test [4], in [5], in test [17] and in [18] was “inactive” throughout. For the same compound, the activation in test [20] was -3.51% (inactive). Also, the max response in test [12] was 50%. The outcome in test [13], in test [2] and in [14] was inactive.
For `C=C(Cl)CCl`, the Potency result in test [1], in test [8], in [4], in test [19], in test [17] and in test [18] was “inactive” each time. In addition, the activation in [9] was -2.96% (inactive); in test [16], 0.174% (inactive). The compound was classed as inactive in test [10], in test [11], in test [13], in [2], in [14] and in [6]. Also, the max response in test [12] stood at 15.9%. For the same compound, in test [15], the activity change % (negative = inhibition) was 0.727% (inactive).

The record behind these values is PubChem BioAssay (NCATS).
